Measurements: PubChem BioAssay AID624098 (National Center for Advancing Translational Sciences (NCATS), 2012)
Inconclusive results are not listed. The source made the active and inactive calls.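 How the source made its calls: active means immobility above 50% at 10 µM after 1 hour; inconclusive means immobility from 15% to 50% at 1 hour; inactive means immobility below 15%.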

Assay: Assay for General Anesthetic Phenotype in Xenopus Tadpoles
Conditions: startle-response immobility, 1 h, at 10 µM, stronger effect = higher value
Source text: Anesthetic development has remained a largely empirical process. There are growing concerns about the cognitive effects of known general anesthetics and acceleration of the onset of neurodegenerative disease. The compounds' toxicity and multiple specific binding targets in the mammalian brain [4] has made them less attractive as drug leads. This assay was designed for the in vivo follow-up testing of compounds in tadpoles. References: [1] S.L. Bianchi, T. Tran, C. Liu, S. Lin, Y. Li, J.M. Keller, R.G. Eckenhoff, and M.F. Eckenhoff, Brain and behavior changes in 12-month-old Tg2576 and nontransgenic mice exposed to anesthetics. Neurobiol Aging 29 (2008) 1002-10. Z. Xie, Y. Dong, U. Maeda, R.D. Moir, W. Xia, D.J. Culley, G. Crosby, and R.E. Tanzi, The inhalation anesthetic isoflurane induces a vicious cycle of apoptosis and amyloid beta-protein accumulation. J Neurosci 27 (2007) 1247-54. P. Honegger, and J.M. Matthieu, Selective toxicity of the general anesthetic propofol for GABAergic neurons in rat brain cell cultures. J Neurosci Res 45 (1996) 631-6. M.F. Eckenhoff, K. Chan, and R.G. Eckenhoff, Multiple specific binding targets for inhaled anesthetics in the mammalian brain. J Pharmacol Exp Ther 300 (2002) 172-9. C.A. Butts, J. Xi, G. Brannigan, A.A. Saad, S.P. Venkatachalan, R.A. Pearce, M.L. Klein, R.G. Eckenhoff, and I.J. Dmochowski, Identification of a fluorescent general anesthetic, 1-aminoanthracene. Proc Natl Acad Sci U S A 106 (2009) 6501-6. W.A. Lea, J. Xi, A. Jadhav, L. Lu, C.P. Austin, A. Simeonov, and R.G. Eckenhoff, A high-throughput approach for identification of novel general anesthetics. PLoS One 4 (2009) e7150.
Pre-limb bud Xenopus tadpoles were obtained in large batches from Nasco, Inc. Batches of 10 tadpoles were placed in 20 mm Petri dishes with approximately 20 ml of pond water ("pond water" is approximately a 20-fold dilution of Ringers saline solution). Compounds were added to the pond water from DMSO stock to obtain 100, 10 and 1 microM concentrations. Tadpoles were then incubated with these solutions for 1 hour, and then scored for "anesthesia". Anesthesia in this case is lack of movement in response to a sharp tap on the Petri dish lid, i.e., a lack of startle response. This correlates well to the loss of righting reflex in rodents and the loss of consciousness in humans. The pond water is then changed, and the return of a startle response is monitored for 24 hours. Immobility at 24 hours is considered death.

Row | SMILES | immobility
1 | CC(C)COc1ccc(-c2ccc(=O)n(CC(=O)NCCc3ccccc3)n2)cc1 | 100% (active)
2 | O=C(Cn1nc(-c2ccc(C(F)(F)F)cc2)ccc1=O)NCCc1ccccc1 | 0% (inactive)
3 | COc1ccc(-c2ccc(=O)n(CC(=O)NCCc3ccccc3)n2)cc1 | 75% (active)

Same assay, conditions: startle-response immobility, 1 h, measured here: 24 h immobility, toxicity/death, at 10 µM

Row | SMILES | immobility
4 | CC(C)COc1ccc(-c2ccc(=O)n(CC(=O)NCCc3ccccc3)n2)cc1 | 0%
5 | O=C(Cn1nc(-c2ccc(C(F)(F)F)cc2)ccc1=O)NCCc1ccccc1 | 5%
6 | COc1ccc(-c2ccc(=O)n(CC(=O)NCCc3ccccc3)n2)cc1 | 5%
